SMILES strings stand for the structures. A number with no mark means an inactive call. For part of these data: Measured potencies and affinities stand elsewhere. Calls of active or inactive are those of the source. Unless noted, the rule behind the calls is not given here.

A short description of test [1]: antimalarial activity against Dd2 strain (AID 2302;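 active = growth inhibition above 50% at the single 2 µM test dose, taken to imply half-maximal potency below 2 µM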;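 note: 0% = DMSO untreated growth and 100% = chloroquine plus artemisinin killed control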). To be noted: P. falciparum Dd2 in RBCs, LDH growth readout, 72 h; at 2 µM; active compounds read high.
Test [2] is described as follows: human hepatoma cell viability loss – ATP luminescence, cytotoxicity control for P. falciparum antimalarial project, primary screen (AID 2303;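 active = inhibition above 50%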;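 note: 0% = DMSO wells and 100% = digitonin-killed cells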). The conditions noted are these: HepG2 viability, 24-48 h, at 10 µM, active compounds read high.
The target of test [3] is L-lactate dehydrogenase (Plasmodium falciparum (isolate CDC / Honduras)) (UniProt Q27743). Briefly: PfLDH activity inhibition – cell lysate, 3D7 strain, counter-screen for P. falciparum growth inhibition project (AID 2304).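 Note: 0% = vehicle and 100% = reference inhibitor.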 To be noted: P. falciparum 3D7 crude extract, LDH APAD/NBT absorbance; at 2 µM; active compounds read high.
L-lactate dehydrogenase (Plasmodium falciparum (isolate CDC / Honduras)), sequence (Q27743 whole entry, looked up): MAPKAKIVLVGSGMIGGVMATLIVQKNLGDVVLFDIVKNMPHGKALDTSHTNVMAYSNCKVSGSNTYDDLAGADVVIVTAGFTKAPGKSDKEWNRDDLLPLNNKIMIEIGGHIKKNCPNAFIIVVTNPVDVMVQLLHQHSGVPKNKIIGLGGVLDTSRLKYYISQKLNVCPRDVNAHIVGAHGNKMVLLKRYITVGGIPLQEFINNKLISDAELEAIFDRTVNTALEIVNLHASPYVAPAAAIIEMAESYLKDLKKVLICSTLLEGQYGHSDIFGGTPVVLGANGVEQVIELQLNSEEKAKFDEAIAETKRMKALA
Test [4] in a line: inhibition of 3D7 malaria parasite growth – strain 3D7 (AID 2306).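 Note: 0% = DMSO wells and 100% = chloroquine plus artemisinin control wells.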 The conditions noted are these: P. falciparum 3D7 erythrocytic growth, LDH absorbance, 72 h; at 2 µM; active compounds read high.
Test [5] addresses Calcium-dependent protein kinase 1 (Plasmodium falciparum (isolate 3D7)) (UniProt P62344). Kind of test: PfCDPK1 kinase inhibitors, biochemical, TCAMS library (AID 1159585; cut-off not given, nearly all actives have IC50 up to about 0.98 µM;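 note: inhibitors leave more ATP so luminescence rises with inhibition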). To be noted: recombinant PfCDPK1, Kinase-Glo ATP depletion luminescence.
In test [6] the target is Plasmodium falciparum protein kinase 6 (PK6, PF3D7_1337100) (UniProt Q8IDW1). Kind of test: PfPK6 kinase inhibitors, biochemical, TCAMS library (AID 1159586). To be noted: recombinant PfPK6, Kinase-Glo ATP depletion luminescence.
Plasmodium falciparum protein kinase 6 (PK6, PF3D7_1337100), sequence (Q8IDW1 1-305): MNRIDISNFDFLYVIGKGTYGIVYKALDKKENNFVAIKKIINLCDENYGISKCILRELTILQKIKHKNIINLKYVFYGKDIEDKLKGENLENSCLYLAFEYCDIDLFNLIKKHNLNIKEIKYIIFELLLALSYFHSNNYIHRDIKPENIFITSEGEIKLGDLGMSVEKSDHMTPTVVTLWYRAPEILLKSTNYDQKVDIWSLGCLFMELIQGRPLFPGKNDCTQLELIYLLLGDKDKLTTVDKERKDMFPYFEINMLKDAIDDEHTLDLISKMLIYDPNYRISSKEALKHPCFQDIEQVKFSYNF
Test [7] concerns the target Protein kinase 7 (PK7), Plasmodium falciparum 3D7 (PF3D7_0213400) (UniProt Q7YTF7). Briefly: inhibition of Plasmodium PK7 catalytic activity – biochemical, TCAMS antimalarial set, Kinase-Glo luminescence (AID 1159587). To be noted: recombinant PfPK7, Kinase-Glo ATP depletion luminescence.
In test [8] the target is Calcium-dependent protein kinase 4 (Plasmodium falciparum (isolate 3D7)) (UniProt Q8IBS5). Briefly: PfCDPK4 kinase inhibitors, biochemical, TCAMS library (AID 1159588; cut-off not given, nearly all actives have IC50 up to about 0.91 µM). To be noted: recombinant PfCDPK4, Kinase-Glo ATP depletion luminescence.
Calcium-dependent protein kinase 4 (Plasmodium falciparum (isolate 3D7)), sequence (Q8IBS5 whole entry, looked up): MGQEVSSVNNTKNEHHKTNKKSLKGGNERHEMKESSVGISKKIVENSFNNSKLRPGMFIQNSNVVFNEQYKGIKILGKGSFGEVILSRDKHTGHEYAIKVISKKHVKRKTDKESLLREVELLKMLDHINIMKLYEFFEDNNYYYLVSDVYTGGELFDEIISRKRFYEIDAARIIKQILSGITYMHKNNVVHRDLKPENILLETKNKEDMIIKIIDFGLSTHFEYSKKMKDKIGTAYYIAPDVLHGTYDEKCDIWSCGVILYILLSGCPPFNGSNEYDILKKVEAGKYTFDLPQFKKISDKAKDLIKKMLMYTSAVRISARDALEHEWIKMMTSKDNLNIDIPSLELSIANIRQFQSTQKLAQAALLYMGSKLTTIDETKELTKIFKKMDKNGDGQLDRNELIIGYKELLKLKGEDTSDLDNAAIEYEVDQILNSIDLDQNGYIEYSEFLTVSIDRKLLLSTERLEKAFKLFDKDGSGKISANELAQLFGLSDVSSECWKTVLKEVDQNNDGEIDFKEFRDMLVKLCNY

Protein kinase 7 (PK7), Plasmodium falciparum 3D7 (PF3D7_0213400), sequence (Q7YTF7 1-343): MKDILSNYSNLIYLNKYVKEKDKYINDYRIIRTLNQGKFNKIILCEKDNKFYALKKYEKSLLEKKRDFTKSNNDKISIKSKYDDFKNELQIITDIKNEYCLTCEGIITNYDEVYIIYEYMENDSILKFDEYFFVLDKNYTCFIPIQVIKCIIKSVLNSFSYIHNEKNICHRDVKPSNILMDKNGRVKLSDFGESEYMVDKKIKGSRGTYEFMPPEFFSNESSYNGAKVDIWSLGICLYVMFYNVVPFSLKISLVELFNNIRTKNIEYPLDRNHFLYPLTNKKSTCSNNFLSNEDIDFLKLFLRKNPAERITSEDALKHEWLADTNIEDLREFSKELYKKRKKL
Calcium-dependent protein kinase 1 (Plasmodium falciparum (isolate 3D7)), sequence (P62344 whole entry, looked up): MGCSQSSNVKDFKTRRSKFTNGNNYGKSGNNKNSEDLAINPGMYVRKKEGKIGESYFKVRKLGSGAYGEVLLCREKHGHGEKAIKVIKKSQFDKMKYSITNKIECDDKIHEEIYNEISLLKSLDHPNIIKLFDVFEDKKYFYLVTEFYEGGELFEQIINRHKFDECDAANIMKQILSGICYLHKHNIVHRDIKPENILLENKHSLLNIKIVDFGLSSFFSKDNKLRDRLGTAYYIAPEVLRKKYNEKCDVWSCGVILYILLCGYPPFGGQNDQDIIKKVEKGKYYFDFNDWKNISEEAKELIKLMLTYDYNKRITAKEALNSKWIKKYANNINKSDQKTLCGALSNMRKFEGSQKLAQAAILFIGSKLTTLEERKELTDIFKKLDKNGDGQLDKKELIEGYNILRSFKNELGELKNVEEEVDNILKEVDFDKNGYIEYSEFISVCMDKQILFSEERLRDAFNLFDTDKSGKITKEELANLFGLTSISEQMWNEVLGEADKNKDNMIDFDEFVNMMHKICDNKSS

As to `CCN(CC)CCOc1ccc(C(O)(C#CC(O)(c2ccc(OCCN(CC)CC)cc2)c2ccc([N+](=O)[O-])cc2)c2ccc([N+](=O)[O-])cc2)cc1` (stereo not drawn), the values for the growth inhibition in test [1] and in test [4] were 97% (active) and 98% (active), respectively. In addition, the inhibition in test [2] is 55% (active); in test [3], 3%. Further, the result in test [5], in test [6], in test [7] and in test [8] was inactive.

Regarding `CC(CCc1ccccc1)NCC(O)c1cccc(C(F)(F)F)c1` (stereo not drawn), the growth inhibition in test [1] is 98% (active); in test [4], 99% (active). Further, the inhibition in test [2] was 18%; in test [3], 4%. Further, the result in test [5], in test [6], in test [7] and in test [8] was inactive.

Take `O=C(/C=C/c1ccccc1Cl)Nc1ccc(Br)c(OCCN2CCCCC2)c1`: the growth inhibition was 25% in test [1] and 99% (active) in test [4]. The values for the inhibition in test [2] and in test [3] were 11% and -4%, respectively. The outcome in test [5], in test [6], in test [7] and in test [8] was inactive.

Turning to `CCNC(C)(C)CN(Cc1ccc(-c2ccc(C(F)(F)F)cc2)cc1)C(=O)Cn1c(SCc2ccc(F)cc2)nc(=O)c2c1CCC2`, the figures for the growth inhibition in test [1] and in test [4] were 94% (active) and 95% (active), respectively. For the same compound, the inhibition is 99% (active) in test [2] and 2% in test [3]. In addition, the outcome in test [5], in test [6], in test [7] and in test [8] was inactive.

On to `CN(C)CCOc1cc(NC(=O)Nc2cccc([N+](=O)[O-])c2)ccc1I`, for which the growth inhibition is 51% (active) in test [1] and 102% (active) in test [4]. Besides, the inhibition in test [2] was 8%; in test [3] it was 6%. Besides, the result in test [5], in test [6], in test [7] and in test [8] was inactive.

For the compound `O=C(/C=C/c1ccc(Cl)c(Cl)c1)N1CCC(C(O)CN2CCC(c3c[nH]c4ccccc34)CC2)CC1` (stereo not drawn), the results for the growth inhibition in test [1] and in test [4] were 46% and 99% (active), respectively. Moreover, the inhibition in test [2] is 14%; in test [3], -4%. Besides, the outcome in test [5], in test [6], in test [7] and in test [8] was inactive.

As to `CCNc1cc(C(=O)N[C@@H](Cc2ccoc2)[C@H](O)CNC(C)CCCC(C)C)cc(N2CCCCS2(=O)=O)c1` (stereo partly drawn), the growth inhibition in test [1] is 68% (active); in test [4], 99% (active). Besides, the inhibition is -2% in test [2] and 0% in test [3]. For the same compound, the result in test [5], in test [6], in test [7] and in test [8] was inactive.

As to `CC1(C)N=C(N)N=C(N)N1OCCCSc1ccccc1`, the figures for the growth inhibition in test [1] and in test [4] were 94% (active) and 93% (active), respectively. Besides, the values for the inhibition in test [2] and in test [3] were 69% (active) and 0%, respectively. In addition, the result in test [5], in test [6], in test [7] and in test [8] was inactive.

In the case of `COc1ccc2ncc(F)c(CCN3CCC(NCc4cc(C)c5c(c4)OCCO5)CC3)c2n1`, the growth inhibition in test [1] is 67% (active); in test [4], 100% (active). In addition, the inhibition in test [2] was 20%; in test [3], 0%. For the same compound, the outcome in test [5], in test [6], in test [7] and in test [8] was inactive.

On to `O=C(/C=C/c1ccc(Cl)c(Cl)c1)NCCCCCCN1CCCN(C(=O)Nc2cc(Cl)cc(Cl)c2)CC1`, for which the growth inhibition in test [1] was 2%; in test [4] it was 98% (active). Besides, the inhibition is 26% in test [2] and -3% in test [3]. The result in test [5], in test [6], in test [7] and in test [8] was inactive.

Consider `Cc1ccccc1CNC(=O)Nc1cccc(-c2csc(N=C(N)N)n2)c1`, for which the figures for the growth inhibition in test [1] and in test [4] were 14% and 99% (active), respectively. For the same compound, the inhibition is 2% in test [2] and -2% in test [3]. Moreover, the result in test [5], in test [6], in test [7] and in test [8] was inactive.

With `Clc1ccc(Nc2nc3ccc(Cl)cc3nc2Nc2ccc(Cl)cc2)cc1`, the growth inhibition in test [1] and in test [4] was 99% (active) in each case. For the same compound, the inhibition in test [2] was 79% (active); in test [3] it was 3%. The outcome in test [5], in test [6], in test [7] and in test [8] was inactive.

For `O=C(Nc1cc(Cl)ccc1O)c1cc(-c2ccccc2O)no1`, the growth inhibition was 79% (active) in test [1] and 95% (active) in test [4]. In addition, the inhibition in test [2] was -7%; in test [3], 2%. Besides, the outcome in test [5], in test [6], in test [7] and in test [8] was inactive.

With `OCc1ccc2nc3c(cc2c1)-c1cccc2cccc-3c12`, the growth inhibition is -1% in test [1] and 96% (active) in test [4]. For the same compound, the inhibition in test [2] is 16%; in test [3] it was 4%. The result in test [5], in test [6], in test [7] and in test [8] was inactive.

Consider `CC1(C)N=C(N)N=C(N)N1OCCCOc1c(Cl)cc(Cl)cc1Cl`, for which the growth inhibition in test [1] is 97% (active); in test [4] it was 94% (active). In addition, the inhibition in test [2] is 65% (active); in test [3] it was -2%. The result in test [5], in test [6], in test [7] and in test [8] was inactive.

Turning to `COc1ccc(CNCc2cccc(-c3cccc(-c4nc5ccc(C(F)(F)F)cc5[nH]4)c3)c2)cc1`, the growth inhibition in test [1] is 91% (active); in test [4], 100% (active). Besides, the inhibition in test [2] is 40%; in test [3] it was 4%. Also, the outcome in test [5], in test [6], in test [7] and in test [8] was inactive.

Take `O=C(CSc1nc(-c2ccccc2Cl)ns1)Nc1cccc(Cl)c1`: the growth inhibition was 89% (active) in test [1] and 96% (active) in test [4]. Further, the inhibition is -8% in test [2] and -4% in test [3]. Besides, the result in test [5], in test [6], in test [7] and in test [8] was inactive.

Consider `Cc1nnc(N2C(=N)SC(=Cc3ccc(-c4ccc(OC(F)(F)F)cc4)o3)C2=O)s1`, for which the growth inhibition was 58% (active) in test [1] and 85% (active) in test [4]. Moreover, the inhibition in test [2] was 37%; in test [3] it was -7%. Also, the result in test [5], in test [6], in test [7] and in test [8] was inactive.

`Cc1ccc2nc(-c3cc(-c4ccc(CO)cc4)cnc3N)[nH]c2c1`: the values for the growth inhibition in test [1] and in test [4] were 6% and 95% (active), respectively. For the same compound, the inhibition in test [2] is 52% (active); in test [3], 9%. The outcome in test [5], in test [6], in test [7] and in test [8] was inactive.

With `CCc1c(C)nc(-n2nc(C)cc2NC(=O)c2cccc3ccccc23)[nH]c1=O`, the growth inhibition is 89% (active) in test [1] and 98% (active) in test [4]. Moreover, the inhibition in test [2] was 39%; in test [3] it was 1%. Besides, the outcome in test [5], in test [6], in test [7] and in test [8] was inactive.

With `C[C@H](Cc1ccc(OCCNC[C@H](O)c2cccc(Cl)c2)cc1)NC[C@H](O)c1ccc(Cl)c(Cl)c1`, the growth inhibition is 64% (active) in test [1] and 83% (active) in test [4]. For the same compound, the inhibition is 69% (active) in test [2] and 4% in test [3]. For the same compound, the result in test [5], in test [6], in test [7] and in test [8] was inactive.

The values above are taken from PubChem BioAssay.
